From PubChem BioAssay AID1159580 (chemical genetic matrix, 2015)
Where “and” joins values, the source holds several entries; their conditions need not be identical. Identical values can stand only once. Hit rate of the full screen: of about 5,500 compounds, about 2,000 (36%) were called active. Another 18% or so got no clear call; they are omitted. Cut-off read from the data, not from the text of the source: active = normalized growth mostly below about 0.91 (no sharp cut-off); inconclusive = no clear call, values can overlap the other calls; inactive = mostly above about 0.92. Some of the results follow.

Experiment: chemical genetic growth profiling, strain panel (AID 1159580);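 note: tested at 20 µM; growth read once vehicle control cultures reached saturation at 30 °C; 1 = growth at the plate median or of vehicle wells; lower values mean less growth of the strain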
Conditions: S. cerevisiae deletion strains, growth OD

Measured: normalized growth

Nc1ccc(S(=O)(=O)Nc2cnc3ccccc3n2)cc1
inactive: locus YAL013W, strain DEP1, active compounds read low 0.994 | locus YAL021C, strain ccr4, active compounds read low 1.01 | locus YAL026C, strain drs2, active compounds read low 1 | locus YAL030W, strain snc1, active compounds read low 1.02 | locus YBL061C, strain skt5, active compounds read low 1 | locus YBR009C, strain hhf1, active compounds read low 0.973 | locus YBR021W, strain FUR4, active compounds read low 0.999 | locus YBR023C, strain chs3, active compounds read low 1.02 | locus YBR171W, strain sec66, active compounds read low 1.02 | locus YBR229C, strain ROT2, active compounds read low 0.957 | locus YBR231C, strain swc5, active compounds read low 1.01 | locus YBR279W, strain paf1, active compounds read low 1.01 | locus YCL011C, strain gbp2, active compounds read low 1.01 | locus YCL016C, strain dcc1, active compounds read low 1 | locus YCL029C, strain bik1, active compounds read low 0.983 | locus YCL061C, strain MRC1, active compounds read low 1.02 | locus YCL069W, strain vba3, active compounds read low 1.02 | locus YCR088W, strain abp1, active compounds read low 1.01 | locus YDL005C, strain med2, active compounds read low 1.02 | locus YDL035C, strain GPR1, active compounds read low 1 | locus YDL040C, strain nat1, active compounds read low 1.01 | locus YDL074C, strain BRE1, active compounds read low 0.977 | locus YDL101C, strain DUN1, active compounds read low 0.989 | locus YDL134C, strain PPH21, active compounds read low 1.01 | locus YDL185W, strain tfp1, active compounds read low 0.974 | locus YDL192W, strain arf1, active compounds read low 0.973 | locus YDR001C, strain nth1, active compounds read low 1.02 | locus YDR069C, strain doa4, active compounds read low 1.03 | locus YDR101C, strain arx1, active compounds read low 1 | locus YDR137W, strain rgp1, active compounds read low 0.993 | locus YDR150W, strain NUM1, active compounds read low 0.991 | locus YDR159W, strain sac3, active compounds read low 0.955 | locus YDR162C, strain NBP2, active compounds read low 0.999 | locus YDR195W, strain ref2 1.01 | locus YDR297W, strain sur2, active compounds read low 1.02 | locus YDR318W, strain mcm21, active compounds read low 0.995 | locus YDR334W, strain swr1, active compounds read low 1.02 | locus YDR335W, strain msn5, active compounds read low 1.01 | locus YDR388W, active compounds read low 0.986 | locus YDR392W, strain spt3, active compounds read low 0.942 | locus YDR502C, strain sam2, active compounds read low 0.978 | locus YEL003W, strain gim4, active compounds read low 1.02 | locus YEL037C, strain rad23, active compounds read low 1.01 | locus YEL061C, strain CIN8 (second series), active compounds read low 1.01 | locus YEL061C, strain CIN8, active compounds read low 0.981 | locus YER015W, strain faa2, active compounds read low 1 | locus YER016W, strain bim1, active compounds read low 0.962 | locus YER110C, active compounds read low 0.981 | locus YER111C, strain swi4, active compounds read low 1.02 | locus YER155C, strain BEM2 (second series), active compounds read low 0.981 | locus YER155C, strain BEM2, active compounds read low 0.996 | locus YER167W, strain BCK2, active compounds read low 0.993 | locus YFR010W, strain ubp6, active compounds read low 1.04 | locus YGL078C, strain dbp3, active compounds read low 0.99 | locus YGL086W, strain mad1, active compounds read low 0.983 | locus YGL167C, strain pmr1, active compounds read low 1.01 | locus YGL173C, strain kem1, active compounds read low 1.01 | locus YGL227W, strain vid30, active compounds read low 1.02 | locus YGL240W, strain doc1, active compounds read low 1.03 | locus YGL248W, strain PDE1, active compounds read low 0.972 | locus YGL253W, strain hxk2, active compounds read low 1.02 | locus YGR135W, strain pre9, active compounds read low 0.992 | locus YGR252W, strain gcn5, active compounds read low 0.988 | locus YHR013C, strain ard1, active compounds read low 1 | locus YHR027C, strain rpn1, active compounds read low 1.01 | locus YHR030C, strain SLT2, active compounds read low 1 and 0.974 | locus YHR079C, strain IRE1 (second series), active compounds read low 0.989 | locus YHR079C, strain IRE1, active compounds read low 0.957 | locus YHR094C, strain hxt1, active compounds read low 0.985 | locus YHR129C, strain ARP1, active compounds read low 0.989 | locus YHR142W, strain chs7, active compounds read low 1.05 | locus YHR200W, strain rpn10, active compounds read low 0.967 | locus YIL066C, strain RNR3, active compounds read low 0.978 | locus YIL073C, strain SPO22, active compounds read low 1.02 | locus YIL125W, strain kgd1, active compounds read low 0.981 | locus YIR030C, strain dcg1, active compounds read low 0.981 | locus YJL092W, strain hpr5, active compounds read low 0.996 | locus YJL095W, strain BCK1 (second series), active compounds read low 1.02 | locus YJL095W, strain BCK1, active compounds read low 0.965 and 0.98 | locus YJL115W, strain asf1, active compounds read low 1.02 | locus YJL129C, strain trk1, active compounds read low 1.01 | locus YJL134W, strain LCB3, active compounds read low 0.993 | locus YJL154C, strain vps35, active compounds read low 1.02 | locus YJL164C, strain tpk1, active compounds read low 0.996 | locus YJL166W, strain qcr8, active compounds read low 1.02 | locus YJL168C, strain set2, active compounds read low 0.976 | locus YJL187C, strain SWE1 (second series), active compounds read low 0.964 | locus YJL187C, strain SWE1, active compounds read low 1.01 | locus YJR043C, strain POL32, active compounds read low 1.02 | locus YJR066W, strain TOR1, active compounds read low 0.918
